Data from PubChem BioAssay (NCI).
About 83,000 compounds went through this panel and 20% of them were active in at least one assay; those are over-represented in the sample as a whole.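 Interpretation: 100, growth as untreated; towards 0, rising growth inhibition; 0, no net growth; 0 to -100, cell death. Compounds scoring below 10 were considered active.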 Unmarked numbers belong to inactive results. The source made the active and inactive calls.

Assays:
Experiment in all cases: NCI-60 one-dose screen, 48 h (100 = growth as untreated, 0 = no growth, -100 = all killed)
Settings in all cases: 10 µM unless noted
[1] = tested on: DU-145 prostate
[2] = tested on: K-562 leukemia
[3] = tested on: MALME-3M melanoma
[4] = tested on: MDA-MB-231 breast
[5] = tested on: RXF 393 renal
[6] = tested on: SF-268 CNS
[7] = tested on: SF-295 CNS
[8] = tested on: SF-539 CNS
[9] = tested on: UACC-257 melanoma
[10] = tested on: M14 melanoma
[11] = tested on: HCT-15 colon
[12] = tested on: HT29 colon
[13] = tested on: SNB-75 CNS
[14] = tested on: SNB-19 CNS
[15] = tested on: U251 CNS
[16] = tested on: PC-3 prostate
[17] = tested on: SK-MEL-5 melanoma
[18] = tested on: UACC-62 melanoma
[19] = tested on: LOX IMVI melanoma
[20] = tested on: SK-MEL-28 melanoma

Structure (SMILES) | growth [1] | growth [2] | growth [3] | growth [4] | growth [5] | growth [6] | growth [7] | growth [8] | growth [9] | growth [10] | growth [11] | growth [12] | growth [13] | growth [14] | growth [15] | growth [16] | growth [17] | growth [18] | growth [19] | growth [20]
C=C(C)C1CCC2(C(=O)O)CCC3(C)C(CCC4C5(C)CCC(OC(=O)NCc6ccccc6)C(C)(C)C5CCC43C)C12 (stereo not given) | 56.2% | 28.5% | 72.1% | 53.6% | 60.2% | 65.4% | 41.9% | 53.5% | 29.3% | 45.6% | 40.8% | 43.5% | 75.7% | 65.4% | 40.6% | 41.2% | 28.4% | 33.9% | 39.8% | 61.5%
CS(=O)(=O)c1cccnn1 | 97.6% | 84.3% | 88.8% | 102% | 102% | 98.8% | 112% | 82% | 108% | 103% | 108% | 89.7% | 48.9% | 102% | 92.9% | 95.6% | 92.9% | 90.7% | 85.2% | 117%
O=C(NCCCCCCCNC(=O)OCc1ccc2c(Cl)cc(Cl)c(O)c2n1)OCc1ccc2c(Cl)cc(Cl)c(O)c2n1 | -87.3% (active) | 2.04% (active) | -87.4% (active) | -72% (active) | -90.1% (active) | -58.8% (active) | 1.17% (active) | -96.6% (active) | -41.6% (active) | -76.4% (active) | -24.6% (active) | -67% (active) | -92.4% (active) | 0.446% (active) | -90.8% (active) | -54.5% (active) | -96.1% (active) | -79.3% (active) | -88.5% (active) | -83.1% (active)
O=C(Nc1ccc(CN2CCOCC2)c(C(F)(F)F)c1)c1nc2ccc3[nH]ncc3c2c2c1CCCC2 | 104% | 82.8% | 106% | 95.9% | 99.7% | 103% | 97.7% | 99.1% | 88.9% | 91.6% | 82.4% | 74.8% | 128% | 98.4% | 92% | 66.2% | 102% | 79.2% | 90.5% | 103%
O=C(N/N=C/c1ccc([N+](=O)[O-])cc1)c1ccc(Br)o1 | 126% | 114% | 106% | 113% | 90.3% | 111% | 83% | 97.8% | 107% | 107% | 94.5% | 106% | 105% | 90.2% | 101% | 87.1% | 95.8% | 99.6% | 98% | 110%
CCOC(=O)c1c[nH]n2c(=S)ncnc12 | 108% | 106% | 109% | 109% | 113% | 98.5% | 109% | 105% | 102% | 103% | 102% | 100% | 90.7% | 96.1% | 102% | 117% | 105% | 97.5% | 96.4% | 108%
CC(C)CCSc1nc(N)nc2nc[nH]c12 | 107% | 81.7% | 250% | 106% | 106% | 108% | 132% | 87.4% | 113% | 91.6% | 107% | 114% | 101% | 93.3% | 100% | 93.7% | 93.2% | 82.3% | 86.8% | 121%
COc1ccc(N(c2nc(-c3ccc([N+](=O)[O-])cc3)cs2)C(C)C)cc1 | 86.1% | 55.1% | 94.6% | 73.9% | 102% | 83.5% | 89.8% | 88.7% | 80.5% | 89.9% | 88% | 97.2% | 103% | 89.9% | 90.3% | 84% | 78.9% | 68.4% | 80.9% | 103%
CC(C)C1=NOC(=O)C1=Cc1cn(-c2ccccc2)nc1-c1ccccc1 | 80.8% | 42.2% | 90.5% | 97.4% | 70.3% | 93.9% | 98.1% | 91.3% | 94.1% | 76.2% | 77.4% | 49.2% | 72.5% | 74.8% | 53% | 67.9% | 91.6% | 76.1% | 18% | 95.1%
O=[N+]([O-])c1cc([N+](=O)[O-])c(C(F)(F)F)cc1NN=C(c1ccc(O)cc1)c1ccc(O)cc1 | 114% | 103% | 117% | 83.2% | -57.8% (active) | 88% | 110% | -64.7% (active) | -61% (active) | -47.8% (active) | 13.7% | 91.6% | 92.7% | -4.43% (active) | 26.2% | 51.1% | -96.7% (active) | 60.6% | 14% | 94.8%
N#CC1C(=O)NC(c2ccccc2[N+](=O)[O-])c2sc3c(F)cccc3c21 (stereo not given) | 89.9% | 35.9% | 74.7% | 75.6% | 69.9% | 86.7% | 20.8% | 85.7% | -37.3% (active) | 92.7% | 87.8% | 85.3% | 82.6% | 70.8% | 42.6% | 80% | 75.2% | 9.47% (active) | 91.4% | 111%
C=C(C)[C@@H]1CC[C@]2(C(=O)O)CC[C@]3(C)[C@H](CC[C@@H]4[C@@]5(C)C/C(=C/c6ccco6)C(=O)C(C)(C)[C@@H]5CC[C@]43C)[C@@H]12 | -35% [100 µM] (active) | 8.08% [100 µM] (active) | -82.3% [100 µM] (active) | -60.8% [100 µM] (active) | -98.2% [100 µM] (active) | -41.5% [100 µM] (active) | -82.8% [100 µM] (active) | -77.8% [100 µM] (active) | -64.1% [100 µM] (active) | -62.6% [100 µM] (active) | -65.6% [100 µM] (active) | -56.2% [100 µM] (active) | -70.3% [100 µM] (active) | -51.5% [100 µM] (active) | -58.6% [100 µM] (active) | -49.3% [100 µM] (active) | -73.5% [100 µM] (active) | -97.6% [100 µM] (active) | -60.6% [100 µM] (active) | -64.7% [100 µM] (active)
O=S(=O)(NCCCNc1nccc(-c2c(-c3cccc(F)c3)nc3occn23)n1)c1cccc2ccccc12 | 41.4% | 4.01% (active) | 31.1% | -0.0227% (active) | 47.9% | 36.6% | 52.8% | 61.8% | 58.3% | 31.8% | 29.2% | 5.59% (active) | 62.5% | 64.7% | 49.8% | 18.1% | 27% | 31.5% | 35.3% | 64.9%
O=C(CCN1CCCCC1)c1ccc(Cl)cc1 | 106% | 118% | 105% | 104% | 113% | 104% | 94.2% | 99.9% | 108% | 107% | 98.5% | 104% | 89.1% | 103% | 107% | 91.6% | 97.6% | 103% | 91.3% | 108%
CC1(C)CC[C@]2(C(=O)O)CC[C@]3(C)[C@H](CC[C@@H]4[C@@]5(C)CCC(=O)C(C)(C)[C@@H]5CC[C@]43C)[C@H]2[C@H]1OC(=O)C(F)(F)F | -53.4% [100 µM] (active) | 1.66% [100 µM] (active) | -65% [100 µM] (active) | -62.3% [100 µM] (active) | -82.1% [100 µM] (active) | -92.4% [100 µM] (active) | -62.5% [100 µM] (active) | -86% [100 µM] (active) | -87% [100 µM] (active) | -35.2% [100 µM] (active) | -64% [100 µM] (active) | -37.7% [100 µM] (active) | -36.5% [100 µM] (active) | -78.4% [100 µM] (active) | -71.4% [100 µM] (active) | -56.4% [100 µM] (active) | -94.2% [100 µM] (active) | -85.2% [100 µM] (active) | -99.1% [100 µM] (active) | -58.5% [100 µM] (active)
